GC-B act: GC-B (human) receptor activation; P20594; HEK293-GC-B cells, CNP EC30, cGMP TR-FRET; 0% at EC30 CNP, 100% saturating CNP; activation, % at 10 µM; 370,000 compounds, 0.11% hits; AID 1920062;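 active means activation at 10 µM reaching about 35% in either raw or pattern-adjusted values, limit read from the data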
ADAM10 inh: inhibitors of human ADAM10; O14672; recombinant ADAM10, EDANS/DABCYL FRET peptide cleavage, 3 h; inhibition, % at 7 µM; 370,000 compounds, 0.62% hits; AID 720582;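 active means inhibition above a per-campaign cutoff equal to the mean of compounds falling between control-based bounds plus 3 SD, cut at about 20% in these data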;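 further: 0% = DMSO wells while the 100% control is not disclosed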
NPR1 activator: GC-A (human) enzyme activation; 370,000 compounds, 0.14% hits; activation, % at 10 µM; P16066; HEK293 GC-A cells, cGMP TR-FRET, EC30 ANP; 0% at EC30 ANP, 100% saturating ANP; AID 1671463; in the data active means activation above about 40%
proKLK7 act: proKLK7 (human) activation, primary screen. P49862. purified proKLK7, EDANS-DABCYL substrate fluorescence; 100% is mature enzyme control, 0% vehicle. activation, % at 7 µM. 370,000 compounds, 0.9% hits. AID 652039;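 active means activation above the mean of all tested compounds plus 3 SD, computed per campaign excluding outliers beyond control limits, cut at about 13% in these data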
Target sequence (P49862 whole entry, looked up): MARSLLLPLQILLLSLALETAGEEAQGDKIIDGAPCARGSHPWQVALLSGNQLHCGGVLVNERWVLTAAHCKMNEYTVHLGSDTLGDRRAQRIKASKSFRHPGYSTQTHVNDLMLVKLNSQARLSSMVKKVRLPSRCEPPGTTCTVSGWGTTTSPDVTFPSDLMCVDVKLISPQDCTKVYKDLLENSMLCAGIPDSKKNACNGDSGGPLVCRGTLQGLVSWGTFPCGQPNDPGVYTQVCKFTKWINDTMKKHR
ADAM17 inh: inhibitors of human ADAM17; P78536; AID 720648; inhibition, % at 6.95 µM; 370,000 compounds, 0.83% hits; recombinant ADAM17, EDANS/DABCYL FRET peptide cleavage;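 active means inhibition above the mean of compounds lying between control limits plus 3 SD, set per campaign, cut at about 8.5% in these data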;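 further: 0% = DMSO-only wells as the low control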
proKLK7 act conf: confirmation of human kallikrein-7 zymogen activators | shares compounds with proKLK7 act | purified proKLK7, EDANS-DABCYL substrate fluorescence; scaled: vehicle 0, mature enzyme 100 | activation, % at 7 µM | 3,200 compounds, 68% hits | AID 686949;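 active means activation, as change over the incubation, above the mean of all tested compounds plus 3 SD, cut at about 13% in these data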
EDANS-DABCYL int: optically interferes with EDANS-DABCYL signal, flagging KLK7 hits. shares compounds with proKLK7 act. EDANS-DABCYL substrate fluorescence interference, no enzyme, 4 h; solvent 0%, active enzyme control 100%. activation, % at 7 µM. 3,200 compounds, 80% hits. AID 686952;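 active means activation above the all-compound mean plus 3 SD, ignoring values outside control-based bounds, cut at about 4.8% in these data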;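 further: value is the 4 h activation minus the activation read at time zero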
EDANS interf: counter-screen for kallikrein-7 activators: EDANS-DABCYL interference, dose response | shares compounds with proKLK7 act | EDANS-DABCYL peptide fluorescence interference, no enzyme | EC50, µM | 250 compounds, 20% hits | AID 720493;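 active means compounds that raise the fluorescence signal in this interference counterscreen, with EC50 at or below 10 µM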;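 further: intact quenched peptide substrate alone read at 355 nm excitation and 520 nm emission; signal is fluorescence gain from T0 to T4 after four hours at room temperature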
* = called active by the depositor; i = inactive; . = no result given. This is a sample that favours compounds with a hit; in the whole collection about 2.2% have one here.

SMILES	GC-B act	ADAM10 inh	NPR1 activator	proKLK7 act	ADAM17 inh	proKLK7 act conf	EDANS-DABCYL int	others
Cc1ccc(CN2CCCCC(NC(=O)c3ccc(COc4ccccc4)cc3)C2=O)cc1 (configuration not stated)	-1	11	8	0	0	.	.
COc1ccc2c(c1)CNC2CS(=O)(=O)NCc1ccc(F)cc1 (configuration not stated)	2	-44	-4	0	-14	.	.
COc1ccccc1C1C=C(c2ccccc2)Nc2nnnn21 (configuration not stated)	-4	-33	-8	21*	-6	16*	14*	EDANS interf=i
COc1ccc(OC)c(/C=N/NC(=O)CC2C(=O)NN=C2C)c1 (configuration not stated)	0	i	0	77*	-306	45*	39*
COC(=O)COc1ccc(C)cc1-n1nc2ccccc2n1	5	-5	1	1	-6	.	.
Cn1c(=O)c2[nH]c(-c3ccccc3Cl)c(O)c2n(C)c1=O	-5	-2	-5	58*	0	71*	77*
COc1ccccc1NC(=O)N(C)C[C@H]1OCc2cnnn2CCCC(=O)N([C@@H](C)CO)C[C@H]1C	-2	-16	2	-1	-6	.	.
Nc1cc(Nc2ccccc2)c2nonc2c1[N+](=O)[O-]	0	5	4	13*	6	-1	0
CCOC(=O)C1=NOC(C(=O)NCc2ccccc2)(C(=O)c2ccc(OC)cc2)C1 (configuration not stated)	-8	-5	-1	0	0	.	.
Cc1cccn2c(=O)c3cc(C(=O)NC4CCCC4)c(=N)n(C4CCCCC4)c3nc12	-4	i	6	-7	-254	.	.
COCCn1c(C)cc(/C=C(\C#N)C(=O)OCC(=O)Nc2ccc(S(N)(=O)=O)cc2)c1C	-5	-19	-1	14*	-2	1	0
COC(=O)c1nc2n(n1)C(c1cccc(Cl)c1)C1=C(CCCC1=O)N2 (configuration not stated)	-15	-18	-19	20*	-1	14*	19*
Nc1nc2ccc(Cl)cc2cc1C(=O)NC1CC1	0	i	2	16*	-253	12	8.8*
CCCCCCCCN1C(=O)[C@@H](CC(=O)NCc2ccc(OC)c(OC)c2)C[C@@]2(C(=O)OC)C1=C[C@H](COCc1ccccc1)O[C@@H]2C	5	13	3	0	5	.	.
C=CCn1c(N)c(C(=O)OC(C)(C)C)c2nc3ccccc3nc21	1	i	11	46*	i	80*	71*
COC(=O)C1CN(Cc2ccc(F)cc2)CCS(=O)(=O)N1Cc1ccc(C)cc1 (configuration not stated)	-9	9	-4	0	1	.	.
COC(=O)C1=CN(C)C=C(C(=O)OC)C1c1ccccc1Cl	-4	i	-1	24*	-415	76*	77*
Cc1c(O)c(CN2CCCC2)cc2c1oc(=O)c1ccccc12	-1	-19	2	0	-5	.	.
O=C(c1ccncc1)N1CC[C@H]2[C@H](CCCN2Cc2ccccc2)C1	2	0	-2	0	0	.	.
CC(=O)c1cccc(NC(=O)CSc2n[nH]c(=O)n2C2CC2)c1	-2	-1	-3	52*	-1	-1	1
COC(=O)C1(C(=O)OC)NOC2C(=O)N(N(C)c3ncc(C(F)(F)F)cc3Cl)C(=O)C21 (configuration not stated)	0	5	4	-1	4	.	.
COc1ccc(CC(=O)Nc2ccc(-c3cn4ccccc4n3)cc2)cc1OC	10	-407	-4	33*	-63	5	2
COc1cc2[nH]c3c(Cl)ncnc3c2cc1OC	5	-6	8	0	-3	.	.
Cc1ccc(C(c2nnnn2CCc2ccccc2)N2CCSCC2)cc1 (configuration not stated)	-14	-1	-14	0	-2	.	.
COc1ccc(NC(=O)N(C)C[C@H]2Oc3c(NC(=O)c4ccncc4)cccc3C(=O)N([C@H](C)CO)C[C@@H]2C)cc1	0	-3	-2	0	-4	.	.
SMILES	GC-B act	ADAM10 inh	NPR1 activator	proKLK7 act	ADAM17 inh	proKLK7 act conf	EDANS-DABCYL int	others
Cc1ccc2nc(NC(=O)Cc3cccs3)sc2c1	-3	-1	13	0	1	.	.
COC(CNC(=O)[C@H](Cc1ccccc1)NCC(=O)NC1CCCCC1)OC	-2	-11	-2	.	-6	.	.
COC(=O)C(C)Oc1ccc2cc(-c3ccccc3)c(=O)oc2c1 (configuration not stated)	-5	i	16	16*	i	64*	44*	EDANS interf=>70
O=C(CCCCCN1C(=O)c2ccccc2C1=O)Oc1ccc2c3c(c(=O)oc2c1)CCC3	-5	i	-3	31*	-304	215*	146*
O=C(O)CCN1c2cccc3cccc(c23)S1(=O)=O	1	-248	4	16*	-87	19*	11*	EDANS interf=>69
CC(C)(C)OC(=O)N1CCC(C(=O)Nc2cccc(C(=O)NCCCc3ccccc3)c2)CC1	0	-7	2	1	-1	.	.
O=C(Oc1ccc2ccc(=O)oc2c1)C1CCCCC1	2	i	5	107*	-470	337*	301*
COc1ccc(-n2c(O)c(/C=N/NS(=O)(=O)c3ccc(C)cc3)c3ccccc3c2=O)cc1OC	4	-111	-1	48*	-47	0	0
Cc1nc(SCC(=O)CC(=O)OC(C)C)c(C#N)c(C)c1C	6	-106	-3	40*	-25	63*	57*
CCCCn1c(=O)nc2n(-c3ccccc3)c3ccccc3cc-2c1=O	-3	i	8	15*	-150	16*	24*
COC(=O)[C@]12C[C@H](CC(=O)NCc3cccs3)C(=O)N(Cc3ccc(Cl)cc3Cl)C1=C[C@H](C(C)(C)C)O[C@@H]2C	-13	4	-8	0	4	.	.
Cc1ccc(C(=O)Nc2ccccc2C(=O)NCc2ccco2)cc1	1	10	0	1	2	.	.
N#CC1C(=O)Nc2cccnc21 (configuration not stated)	3	i	-4	37*	-369	34*	33*
O=C(C[C@H]1C[C@H](C(=O)N2CCCCC2)[C@@]2(CCc3ccccc3)c3[nH]c4cc(-c5ccco5)ccc4c3CCN2C1=O)NCCN1CCOCC1	-5	-273	-5	22*	-81	17*	5.7*	EDANS interf=8.6*
CNc1nc(-c2ccccc2)c2sccc2n1	3	i	7	26*	-434	16*	20*
N=c1c(C(=O)NCc2ccco2)cc2c(=O)n3ccccc3nc2n1CCc1ccccc1	-2	i	7	16*	i	11	2
